We go through three sequences from US20140271602, “NUCLEOTIDE-SPECIFIC RECOGNITION SEQUENCES FOR DESIGNER TAL EFFECTORS” (THE BROAD INSTITUTE INC., published 2014).

Residue numbers refer to the chain shown, from its start.

Test in all cases: cell_activity; luciferase reporter
Settings in all cases: tags: VP64, 2A-GFP; dsDNA, one strand shown
(In general: A reporter such as luciferase makes a cellular process visible.)

Experiment [1] deals with T1, TALE1-NN (CACNA1C site 1 activator) (Xanthomonas (engineered), UniProt P14727 SEQ:1-983).
T1 chain: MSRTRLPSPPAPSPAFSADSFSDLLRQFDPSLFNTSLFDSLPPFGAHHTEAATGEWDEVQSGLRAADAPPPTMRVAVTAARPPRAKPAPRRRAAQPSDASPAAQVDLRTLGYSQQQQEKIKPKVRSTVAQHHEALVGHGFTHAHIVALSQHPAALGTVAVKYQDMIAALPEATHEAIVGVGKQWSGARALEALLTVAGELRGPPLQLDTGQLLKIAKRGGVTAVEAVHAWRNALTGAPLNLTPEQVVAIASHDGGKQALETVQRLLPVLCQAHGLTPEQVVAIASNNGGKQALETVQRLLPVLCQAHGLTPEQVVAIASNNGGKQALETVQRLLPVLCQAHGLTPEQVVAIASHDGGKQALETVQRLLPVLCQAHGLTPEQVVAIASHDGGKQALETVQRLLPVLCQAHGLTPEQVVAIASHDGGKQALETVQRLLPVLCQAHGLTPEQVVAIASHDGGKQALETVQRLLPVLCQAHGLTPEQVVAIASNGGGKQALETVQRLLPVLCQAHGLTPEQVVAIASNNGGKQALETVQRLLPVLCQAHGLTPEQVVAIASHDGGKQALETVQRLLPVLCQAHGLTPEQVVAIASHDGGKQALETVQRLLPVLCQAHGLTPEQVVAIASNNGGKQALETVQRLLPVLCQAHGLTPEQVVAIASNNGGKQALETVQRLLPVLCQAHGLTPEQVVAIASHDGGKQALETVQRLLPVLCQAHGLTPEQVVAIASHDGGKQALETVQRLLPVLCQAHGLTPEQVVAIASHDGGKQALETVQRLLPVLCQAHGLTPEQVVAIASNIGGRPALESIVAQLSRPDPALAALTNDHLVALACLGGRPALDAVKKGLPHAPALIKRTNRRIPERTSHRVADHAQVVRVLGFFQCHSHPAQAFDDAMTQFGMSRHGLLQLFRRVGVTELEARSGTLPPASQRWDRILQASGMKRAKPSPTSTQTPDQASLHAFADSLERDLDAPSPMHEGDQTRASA

Experiment [2] addresses T2, TALE1-NK (CACNA1C site 1 activator) (Xanthomonas (engineered), UniProt P14727 SEQ:1-983).
T2 chain: T1 chain with N287K, N321K, N525K, N627K, N661K

Experiment [3] has as its target T3, TALE2-HN (CACNA1C site 2 activator) (Xanthomonas (engineered), UniProt P14727 SEQ:1-983).
T3 chain: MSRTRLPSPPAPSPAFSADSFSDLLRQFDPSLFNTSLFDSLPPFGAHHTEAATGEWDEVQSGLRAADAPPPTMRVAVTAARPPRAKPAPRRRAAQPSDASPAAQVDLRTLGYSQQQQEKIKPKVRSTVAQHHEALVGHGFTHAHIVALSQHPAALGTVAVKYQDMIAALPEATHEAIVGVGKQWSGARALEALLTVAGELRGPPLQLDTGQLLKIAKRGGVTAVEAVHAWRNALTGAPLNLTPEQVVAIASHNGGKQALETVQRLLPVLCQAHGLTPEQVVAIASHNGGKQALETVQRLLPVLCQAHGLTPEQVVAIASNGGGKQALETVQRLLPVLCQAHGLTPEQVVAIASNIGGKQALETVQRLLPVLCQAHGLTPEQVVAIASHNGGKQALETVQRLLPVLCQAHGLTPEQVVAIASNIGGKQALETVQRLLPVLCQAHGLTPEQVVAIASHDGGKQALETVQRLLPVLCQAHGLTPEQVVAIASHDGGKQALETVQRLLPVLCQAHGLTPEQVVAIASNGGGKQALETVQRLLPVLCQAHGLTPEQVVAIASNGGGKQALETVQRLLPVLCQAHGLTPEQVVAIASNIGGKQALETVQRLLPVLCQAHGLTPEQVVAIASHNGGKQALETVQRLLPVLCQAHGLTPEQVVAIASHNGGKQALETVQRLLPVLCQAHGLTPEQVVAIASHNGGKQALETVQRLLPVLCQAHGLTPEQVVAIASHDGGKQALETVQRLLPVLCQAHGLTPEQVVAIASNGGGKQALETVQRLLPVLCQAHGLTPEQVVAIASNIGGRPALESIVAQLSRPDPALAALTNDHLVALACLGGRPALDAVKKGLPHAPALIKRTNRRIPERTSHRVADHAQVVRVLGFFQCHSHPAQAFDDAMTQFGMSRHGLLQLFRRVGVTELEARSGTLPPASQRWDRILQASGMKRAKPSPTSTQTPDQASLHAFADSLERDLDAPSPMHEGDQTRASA

In experiment [4] the target is T4, TALE2-NH (CACNA1C site 2 activator) (Xanthomonas (engineered), UniProt P14727 SEQ:1-983).
T4 chain: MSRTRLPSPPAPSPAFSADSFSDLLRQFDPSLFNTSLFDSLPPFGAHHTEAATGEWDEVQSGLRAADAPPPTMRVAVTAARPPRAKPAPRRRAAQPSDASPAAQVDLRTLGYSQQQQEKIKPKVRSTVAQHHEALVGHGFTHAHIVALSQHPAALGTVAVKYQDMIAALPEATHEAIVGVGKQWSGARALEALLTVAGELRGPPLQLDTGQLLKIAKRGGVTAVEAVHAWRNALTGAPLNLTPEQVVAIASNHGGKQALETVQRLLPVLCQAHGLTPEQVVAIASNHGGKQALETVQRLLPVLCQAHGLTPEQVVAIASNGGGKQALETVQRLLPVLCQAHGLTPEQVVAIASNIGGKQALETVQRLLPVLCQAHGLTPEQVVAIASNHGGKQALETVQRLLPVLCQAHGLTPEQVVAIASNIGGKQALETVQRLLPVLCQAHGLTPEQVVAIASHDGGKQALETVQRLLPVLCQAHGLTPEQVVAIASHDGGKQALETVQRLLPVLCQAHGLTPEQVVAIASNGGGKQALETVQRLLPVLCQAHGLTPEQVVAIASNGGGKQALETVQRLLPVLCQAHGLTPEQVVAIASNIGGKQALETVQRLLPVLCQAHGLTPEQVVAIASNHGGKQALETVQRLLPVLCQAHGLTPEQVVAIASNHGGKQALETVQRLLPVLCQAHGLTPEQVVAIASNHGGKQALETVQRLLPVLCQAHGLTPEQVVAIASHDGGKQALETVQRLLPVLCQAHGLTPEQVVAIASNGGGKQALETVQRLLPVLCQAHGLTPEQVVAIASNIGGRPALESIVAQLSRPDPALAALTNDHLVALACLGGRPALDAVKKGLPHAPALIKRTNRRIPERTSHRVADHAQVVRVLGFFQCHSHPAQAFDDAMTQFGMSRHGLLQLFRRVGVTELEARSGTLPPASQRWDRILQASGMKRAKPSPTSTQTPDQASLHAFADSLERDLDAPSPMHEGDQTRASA

Experiment [5] has as its target T5, TALE2-NK (CACNA1C site 2 activator) (Xanthomonas (engineered), UniProt P14727 SEQ:1-983).
T5 chain: T4 chain with H253K, H287K, H389K, H627K, H661K, H695K

Turning to TCAACCCCTGCCGGCCCA, the binding signal in experiment [1] was 35.4 % reduction vs wild-type site; in experiment [2] it was 40.3 % reduction vs wild-type site.

As for TAATAGACCTTAGGGCTA, the binding signal in experiment [3] was 13.9 % reduction vs wild-type site; in experiment [4], 66.1 % reduction vs wild-type site; in experiment [5] it was 36.3 % reduction vs wild-type site.

With TAATAAACCTTAAAACTA, in experiment [4], the binding signal is < 10 % of wild-type site activation.
